# According to PubChem BioAssay AID651821 (The Scripps Research Institute Molecular Screening Center, 2012):
# About 4,700 (1.3%) of roughly 370,000 compounds were called active. This is one part of a sample in which actives are shown more often than they occur. Unmarked numbers belong to inactive results.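 How the source made its calls: active means inhibition above the plate cutoff, the mean of all test compounds on that plate plus 3 SD (cut at about 35% in these data); inactive means the rest.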
# Experiment: small molecules binding CAG repeat RNA – biochemical, fluorescence, primary screen (AID 651821);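 further: 0% = DMSO alone and 100% = 100 µM mitoxantrone as full dye displacement; higher means more dye released from RNA so lower well fluorescence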
# Conditions: r(CAG) RNA repeat, TO-PRO-1 dye displacement fluorescence; at 3 µM; active compounds read high
row,Structure (SMILES),inhibition
1,Cc1cc(N2CCNC[C@@H]2C)ccc1N1CC[C@H](O)C1,3.47%
2,CC/C(=N\NC(=O)c1ccccc1O)c1c(O)n(Cc2ccccc2)c(=O)[nH]c1=O,80.1% (active)
3,CCCCn1c(O)c(C(CC)=NCc2ccco2)c(=O)[nH]c1=O,-0.86%
4,COc1ccc2[nH]c3c(c2c1)CCN[C@H]3C,3.06%
5,CN(C)C(=O)NC(O)C(Cl)(Cl)Cl (stereo not given),-3.56%
6,COc1ccc2c(c1)[C@]13CCCCC1C(C2)N(C)CC3 (stereo not given in full),3.99%
7,CCC1(CC(C)c2ccccc2)C(=O)NC(=O)NC1=O (stereo not given),1.88%
8,Clc1ccc([C@@H]2CC3CCC2N3)cn1 (stereo not given in full),1.8%
9,COc1ccc2c(c1)[C@@]13CCCCC1[C@@H](C2)NCC3 (stereo not given in full),37.9% (active)
10,Cc1cc(=O)oc2c(C)c(OCC(=O)N3CCN(Cc4ccc5c(c4)OCO5)CC3)ccc12,-1.14%
11,CCN(CC)C(=O)[C@@H]1C=C2c3cccc4[nH]c(Br)c(c34)C[C@H]2N(C)C1,2.23%
12,O=C(NC(=S)N1C[C@H]2C[C@H](C1)c1cccc(=O)n1C2)c1ccc(F)cc1,0.97%
13,CC(C)(C)c1ccc(CN2C(=O)CN=C(c3ccccc3)c3ccccc32)cc1,-3.15%
14,O=c1[nH]c(=O)n(-c2ccccc2)c(O)c1C=NC12CN3CN(CN(C3)C1)C2,2.56%
15,COc1cc(OC)cc(C(=O)NCCN2CCC3(CC2)C(=O)NCN3c2ccccc2)c1,4.12%
16,COP(=O)(Sc1ccccc1)C(Cc1ccccc1)NC(=O)OCc1ccccc1 (stereo not given),-1.61%
17,COc1ccc(N2C(=O)/C(=C/c3ccco3)C(=O)NC2=S)cc1,67.3% (active)
18,Brc1ccc2c(c1)CNCc1cnnn1-2,0.59%

row,Structure (SMILES),inhibition
1,Cc1ccccc1CCC[C@@H](CC1CCCCC1)CN(C)C(=O)Oc1ccccc1,6.44%
2,C[N+]1(C)CCOC(O)(c2ccc(-c3ccc(C4(O)C[N+](C)(C)CCO4)cc3)cc2)C1 (stereo not given),3.46%
3,O=S(=O)(c1ccccc1)N1CCC2CCNC2C1 (stereo not given),1.15%
4,O=C1NC(=O)N(c2ccccc2)C(=O)/C1=C/c1ccc([N+](=O)[O-])s1,70.2% (active)
5,O=C1CC(=O)N(Cc2ccccc2)C(=O)N1CCCCCCN1C(=O)CC(=O)N(Cc2ccccc2)C1=O,68% (active)
6,O=c1[nH]c(=O)n(Cc2ccccc2)c(O)c1/C=N/Nc1c(F)c(F)c(F)c(F)c1F,0.55%
7,COc1ccccc1OC(=O)c1ccc(C)c(S(=O)(=O)N2CCOCC2)c1,-3.22%
8,O=C1C2(Cl)C3(Cl)C4(Cl)C(Cl)(Cl)C5(Cl)C3(Cl)C1(Cl)C5(Cl)C24Cl (stereo not given),11.4%
9,O=Cc1cn(Cc2ccc(F)cc2Cl)c2ccccc12,-0.22%
10,COc1cccc(N2C(=O)NC(=O)/C(=C\c3ccc([N+](=O)[O-])s3)C2=O)c1,56% (active)
11,CS(=O)(=O)N1CCC2CCNC2C1 (stereo not given),0.17%
12,O=C1NC(=O)N(Cc2ccco2)C(=O)/C1=C\c1ccc(-c2ccc(F)cc2)o1,52.2% (active)
13,CCC(C)NC1(c2ccccc2)CCCCC1 (stereo not given),2.27%
14,CC1=C(C(=O)Nc2ccccc2)SCCO1,5.19%
15,Cc1ccsc1C(=O)C1CCCN(Cc2ccc(O)cc2)C1 (stereo not given),-1.2%
16,CCc1nnc(NS(=O)(=O)c2ccc(N=Cc3c(O)n(-c4ccccc4)c(=O)[nH]c3=O)cc2)s1,5.87%
17,COc1ccc(CN2CCN(c3ccccc3F)CC2)c(OC)c1,-4.43%
